Data as given in PubChem BioAssay (NCATS).
Records with an inconclusive call do not appear. Active and inactive are the calls of the source. Unless noted, calls follow the shape of the dose curve; as a rule, active = well fitted cell-killing curve with a large enough effect; inconclusive = small, poorly fitted or top-dose-only effect, or effect the other way; inactive = flat fitted curve, though single readings scatter.

How the values were obtained:
C33A = test: Primary qHTS to identify gynecologic anti-cancer compounds using libraries of approved drugs and bioactive compounds (AID 1345084); conditions: Gynecologic cancer cell panel viability, ATPlite luminescence, 48 h; series mostly up to 57.5 µM; also: % is scaled to controls: 0 for no effect and ±100 for the full control effect; nearly all actives have a fitted effect of over 55% in size
How it was run: (§1)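 In this quantitative HTS, cell killing is estimated from loss of ATP-dependent luciferase light. Cells see five compound concentrations over a 48 h exposure.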

CAOV3 = test: as above; conditions: Gynecologic cancer cell panel viability, ATPlite luminescence, 48 h; series mostly up to 57.5 µM
How it was run: as §1

CASKI = test: as above; conditions: Gynecologic cancer cell panel viability, ATPlite luminescence, 48 h; series mostly up to 57.5 µM
How it was run: as §1

Es-2 = test: as above; conditions: Gynecologic cancer cell panel viability, ATPlite luminescence, 48 h; series mostly up to 57.5 µM
How it was run: as §1

HeLa = test: as above; conditions: Gynecologic cancer cell panel viability, ATPlite luminescence, 48 h; series mostly up to 57.5 µM
How it was run: as §1

Hek293T = test: as above; conditions: Gynecologic cancer cell panel viability, ATPlite luminescence, 48 h, control line for the selectivity index; series mostly up to 57.5 µM
How it was run: as §1

JEG-3 = test: as above; conditions: Gynecologic cancer cell panel viability, ATPlite luminescence, 48 h; series mostly up to 57.5 µM
How it was run: as §1

OV90 = test: as above; conditions: Gynecologic cancer cell panel viability, ATPlite luminescence, 48 h; series mostly up to 57.5 µM
How it was run: as §1

PA-1 = test: as above; conditions: Gynecologic cancer cell panel viability, ATPlite luminescence, 48 h; series mostly up to 57.5 µM
How it was run: as §1

SKOV3 = test: as above; conditions: Gynecologic cancer cell panel viability, ATPlite luminescence, 48 h; series mostly up to 57.5 µM
How it was run: as §1

Tov112D = test: as above; conditions: Gynecologic cancer cell panel viability, ATPlite luminescence, 48 h; series mostly up to 57.5 µM
How it was run: as §1

Tov-21-G = test: as above; conditions: Gynecologic cancer cell panel viability, ATPlite luminescence, 48 h; series mostly up to 57.5 µM
How it was run: as §1

[1] = molecular target: Nuclear receptor subfamily 1 group I member 2 (Rattus norvegicus) (UniProt Q9R1A7); test: qHTS assay for small molecule activators of the rat pregnane X receptor (rPXR) signaling pathway (AID 651751; call rule not given here; also: 0% is about no effect); conditions: rPXR reporter cells, luciferase (One-Glo), 24 h
Chain of Nuclear receptor subfamily 1 group I member 2 (Rattus norvegicus) (Q9R1A7 whole entry, looked up): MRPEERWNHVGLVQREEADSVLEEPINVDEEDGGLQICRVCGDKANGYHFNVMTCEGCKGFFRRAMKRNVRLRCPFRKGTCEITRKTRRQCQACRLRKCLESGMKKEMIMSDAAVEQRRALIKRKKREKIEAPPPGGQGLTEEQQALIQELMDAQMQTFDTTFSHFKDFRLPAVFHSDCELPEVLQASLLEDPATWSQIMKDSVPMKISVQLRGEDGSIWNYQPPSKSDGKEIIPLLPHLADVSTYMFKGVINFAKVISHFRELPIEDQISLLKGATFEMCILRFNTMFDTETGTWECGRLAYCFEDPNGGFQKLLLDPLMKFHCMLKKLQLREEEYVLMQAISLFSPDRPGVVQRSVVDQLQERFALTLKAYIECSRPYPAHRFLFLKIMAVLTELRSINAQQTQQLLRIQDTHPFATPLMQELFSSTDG

[2] = qHTS assay for small molecule activators of the human pregnane X receptor (PXR) signaling pathway (AID 720659; call rule not given here; also: 0% is about no effect)

CC[C@H]1OC(=O)[C@](C)(F)C(=O)[C@H](C)[C@@H](O[C@@H]2O[C@H](C)C[C@H](N(C)C)[C@H]2O)[C@](C)(OC)C[C@@H](C)C(=O)[C@@H](C)[C@H]2N(CCCCn3cc(-c4cccc(N)c4)nn3)C(=O)O[C@]12C
inactive: Potency (C33A) | Potency (CAOV3) | Potency (CASKI) | Potency (Es-2) | Potency (HeLa) | Potency (Hek293T) | Potency (JEG-3) | Potency (OV90) | Potency (PA-1) | Potency (SKOV3) | Potency (Tov112D)

C=C(C(=O)OC)C1C(O)CC2(C)C(=O)CCC(O)(CO)C2C1O (centres undefined)
inactive: Potency (C33A) | Potency (CAOV3) | Potency (CASKI) | Potency (Es-2) | Potency (HeLa) | Potency (Hek293T) | Potency (JEG-3) | Potency (OV90) | Potency (PA-1) | Potency (SKOV3) | Potency (Tov-21-G) | Potency (Tov112D)

NC(=O)[C@H](O[C@@H]1O[C@H](CO)[C@@H](O)[C@H](O)[C@H]1O)c1ccccc1
inactive: Potency (C33A) | Potency (CAOV3) | Potency (CASKI) | Potency (Es-2) | Potency (HeLa) | Potency (Hek293T) | Potency (JEG-3) | Potency (OV90) | Potency (PA-1) | Potency (Tov-21-G) | Potency (Tov112D)

CCNC(=O)C1OC(n2cnc3c(N)nc(NCCc4ccc(CCC(=O)O)cc4)nc32)C(O)C1O (centres undefined)
inactive: Potency (C33A) | Potency (CAOV3) | Potency (CASKI) | Potency (Es-2) | Potency (HeLa) | Potency (Hek293T) | Potency (JEG-3) | Potency (OV90) | Potency (PA-1) | Potency (Tov-21-G) | Potency (Tov112D)

CC(=O)C=C=C1C(C)(C)CC(O[C@@H]2O[C@H](CO)[C@@H](O)[C@H](O)[C@H]2O)CC1(C)O (some centres undefined)
inactive: Potency (C33A) | Potency (CAOV3) | Potency (CASKI) | Potency (Es-2) | Potency (HeLa) | Potency (Hek293T) | Potency (JEG-3) | Potency (OV90) | Potency (PA-1) | Potency (Tov-21-G) | Potency (Tov112D)

C=C1CC2C(C)(CCC(=O)O)C(C(C)(C)O)CCC2(C)C2C(=O)OC(C)(C(=O)OC)C(=O)C12C (centres undefined)
inactive: Potency (C33A) | Potency (CAOV3) | Potency (CASKI) | Potency (Es-2) | Potency (HeLa) | Potency (Hek293T) | Potency (JEG-3) | Potency (OV90) | Potency (PA-1) | Potency (SKOV3) | Potency (Tov-21-G) | Potency (Tov112D)

CC(=O)O[C@@H]1CC(C)=C2[C@H]1[C@H](C)CC[C@H]2/C=C(\C)C(=O)O
inactive: Potency (C33A) | Potency (CAOV3) | Potency (CASKI) | Potency (Es-2) | Potency (HeLa) | Potency (Hek293T) | Potency (JEG-3) | Potency (OV90) | Potency (PA-1) | Potency (SKOV3) | Potency (Tov-21-G) | Potency (Tov112D) | max response [1] -4.19% | outcome [2]

COc1ccc(CNC(=O)c2sc3nc(C)cc(C)c3c2N)cc1
inactive: Potency (C33A) | Potency (CAOV3) | Potency (CASKI) | Potency (Es-2) | Potency (HeLa) | Potency (Hek293T) | Potency (JEG-3) | Potency (OV90) | Potency (PA-1) | Potency (Tov-21-G) | Potency (Tov112D)

C=CC(C)(O)C(O)CC1C(C)(O)C(O)C(O)C2C(C)(C)CCCC21C (centres undefined)
inactive: Potency (C33A) | Potency (CAOV3) | Potency (CASKI) | Potency (Es-2) | Potency (HeLa) | Potency (Hek293T) | Potency (JEG-3) | Potency (OV90) | Potency (PA-1) | Potency (SKOV3) | Potency (Tov-21-G) | Potency (Tov112D)

COc1ccc(-c2ccc(-c3cn(C(=O)N4CCCCC4c4ccccc4)nn3)cc2)cc1 (centres undefined)
inactive: Potency (C33A) | Potency (CAOV3) | Potency (CASKI) | Potency (Es-2) | Potency (HeLa) | Potency (Hek293T) | Potency (JEG-3) | Potency (OV90) | Potency (PA-1) | Potency (SKOV3) | Potency (Tov-21-G) | Potency (Tov112D)

COc1cc(N)c(Cl)cc1C(=O)NC[C@@H]1CCN2CCC[C@@H]12
inactive: Potency (C33A) | Potency (CAOV3) | Potency (CASKI) | Potency (Es-2) | Potency (HeLa) | Potency (Hek293T) | Potency (JEG-3) | Potency (OV90) | Potency (PA-1) | Potency (SKOV3) | Potency (Tov-21-G) | Potency (Tov112D)

CCC(O)C(C)C1CCC(C(C)C(=O)O)O1 (centres undefined)
inactive: Potency (C33A) | Potency (CAOV3) | Potency (CASKI) | Potency (Es-2) | Potency (HeLa) | Potency (Hek293T) | Potency (JEG-3) | Potency (OV90) | Potency (PA-1) | Potency (Tov-21-G) | Potency (Tov112D)

CO[C@H]1O[C@@H]2O[C@]3(C)CC[C@H]4[C@H](C)CC[C@@H]([C@H]1C)[C@@]24OO3
inactive: Potency (C33A) | Potency (CAOV3) | Potency (CASKI) | Potency (Es-2) | Potency (HeLa) | Potency (Hek293T) | Potency (JEG-3) | Potency (OV90) | Potency (PA-1) | Potency (Tov-21-G) | Potency (Tov112D)

Cc1ccccc1CN1C2=NCCN2C(=O)C2=C1CCN(Cc1ccccc1)C2
inactive: Potency (C33A) | Potency (CAOV3) | Potency (CASKI) | Potency (Es-2) | Potency (HeLa) | Potency (Hek293T) | Potency (JEG-3) | Potency (OV90) | Potency (PA-1) | Potency (Tov-21-G) | Potency (Tov112D)

CC#CC(=O)N1CCC[C@H]1c1nc(-c2ccc(C(=O)Nc3ccccn3)cc2)c2c(N)nccn12
inactive: Potency (C33A) | Potency (CAOV3) | Potency (CASKI) | Potency (Es-2) | Potency (HeLa) | Potency (Hek293T) | Potency (JEG-3) | Potency (OV90) | Potency (PA-1) | Potency (Tov-21-G) | Potency (Tov112D)

COc1ccc([C@@H]2OC[C@H]3[C@@H]2CO[C@@H]3c2ccc(OC3OC(CO)C(O)C(O)C3O)c(OC)c2)cc1OC (some centres undefined)
inactive: Potency (C33A) | Potency (CAOV3) | Potency (CASKI) | Potency (Es-2) | Potency (HeLa) | Potency (Hek293T) | Potency (JEG-3) | Potency (OV90) | Potency (PA-1) | Potency (Tov-21-G) | Potency (Tov112D)
